A number with no mark means an inactive call. Records with an inconclusive call do not appear. Entries that show only a call come without a potency. The source made the active and inactive calls. Unless noted, the call rests on the fitted dose curve; in most records, active means well fitted curve in the direction sought with a large enough effect; inconclusive means small, poorly fitted or top-dose-only effect, or another doubt; inactive means no such curve, though single readings can be large; an effect the other way counts as inactive or inconclusive.
Tests used:
[1] = qHTS to identify inhibitors of the type 1 interferon - major histocompatibility complex class I in skeletal muscle: primary screen against the NCATS LOPAC collection (AID 1347405);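 further: lytic HiBiT luminescence reporting HLA-B protein level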
Summary of the method: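 IFN-beta-stimulated (4 ng/ml) HLA-B HiBiT knock-in myoblasts, compound-treated 24 hrs up to 46 uM final; signal via LgBiT complementation and furimazine luminescence.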

[2] = qHTS to identify inhibitors of the type 1 interferon - major histocompatibility complex class I in skeletal muscle: primary screen against the NCATS Pharmaceutical Collection (AID 1347407);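 further: luminescence of HiBiT knocked into endogenous HLA-B as interferon-induced MHC class I level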
Summary of the method: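 Immortalized human myoblasts (C25cl48) with HiBiT knocked into endogenous HLA-B*08:01 were stimulated with 4.0 ng/ml IFN-beta and treated with compounds ([…] top 46 uM) for 24 hrs at 37 C. HiBiT lytic luminescence read.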

[3] = qHTS for inhibitors of adenylyl cyclases using a fission yeast platform: a pilot screen against the NCATS LOPAC library (AID 1347410)
Summary of the method: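 S. pombe CHP2027 (AC9-GNAS-PDE4D2) carrying PKA-repressed fbp1-GFP, incubated 18 h at 30C in EMM with LOPAC compounds at up to 57 uM. GFP gain-of-signal read by laser scanning cytometry; DMSO negative control.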

[4] = target: Protein phosphatase 1D (Homo sapiens) (UniProt O15297); test: RapidFire Mass Spectrometry qHTS Assay for Modulators of WT P53-Induced Phosphatase 1 (WIP1) (AID 1347424);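 further: amount of dephosphorylated VEPPL-S-QETFS peptide product formed by WIP1; series mostly up to about 63 µM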
Summary of the method: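 RapidFire mass spectrometry measured dephosphorylated peptide after 5 min room-temperature reaction of 2 uM VEPPL-pS-QETFS with 10 nM WIP1 (50 mM Tris-HCl pH 7.5, 30 mM MgCl2, 0.1 mM EGTA, BSA), following 1 hr compound preincubation; 1 uM isotope-labelled product standard.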

[5] = target: Protein phosphatase 1D (Homo sapiens) (UniProt O15297); test: Rhodamine-PBP qHTS Assay for Modulators of WT P53-Induced Phosphatase 1 (WIP1) (AID 1347425)
Summary of the method: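 Steps: enzyme with Rh-PBP sensor and compounds, room-temperature incubation of 1 hr, baseline read, addition of VEPPL-pS-QETFS (10 uM final), kinetic fluorescence reads at 525/598 nm. Activity equals final minus baseline signal.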

[6] = Validation qHTS assay for inhibitors of Activation Induced Cytidine Deaminase (AID): UDG Counterscreen signal (AID 1347427)
Summary of the method: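 Fluorescence at 560 nm excitation, 665 nm emission reports UDG signal after 250 mM NaOH (2x) addition and 30 min. Enzymes (AID 1 uM, UDG 2 U/mL, at 4/3x) preincubated 10 min with compound, then 4 h with 4x 250 nM DJC20/DJC23 substrate at room temperature.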

[7] = target: Single-stranded DNA cytosine deaminase (Homo sapiens) (UniProt Q9GZX7); test: Validation qHTS assay for inhibitors of Activation Induced Cytidine Deaminase (AID): AID signal (AID 1347429)
Summary of the method: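 Compounds (up to 114 uM final) are tested against AID plus UDG using DJC20/DJC23 FRET substrate. Reactions incubate 4 hr at room temperature, receive NaOH for 30 min, and are read at Ex 540/Em 590 nm.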

[8] = Primary qHTS for inhibitors of La Crosse Virus (LACV) - induced cell death in SH-SY5Y cells (AID 1508616);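 further: top concentration of the series differs between compounds; higher means more rescue of cells from virus-induced death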
Summary of the method: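 Screening measures cell viability in LACV-infected SH-SY5Y cultures. Compound was added before virus (0.01 MOI), and ATP was detected by luminescence 6 days later.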

[9] = target: Calcium and integrin-binding protein 1 (Homo sapiens) (UniProt Q99828); test: Validation qHTS for Identification of Calcium Integrin Binding protein 1 (CIB1) Competitor (AID 1508618)
Summary of the method: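 In this qHTS validation, the LOPAC set (up to 114 uM) was tested for blocking CIB1 binding to a fluorescein-tagged alphaIIb peptide, with FP detection at 480/540 nm.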

[10] = target: Calcium and integrin-binding protein 1 (Homo sapiens) (UniProt Q99828); test: Primary qHTS for Identification of Calcium Integrin Binding Protein 1 (CIB1) Competitor (AID 1508620);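 further: GST tagged CIB1 binding a fluorescein labelled alphaIIb integrin peptide tracer; top concentration of the series differs between compounds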
Summary of the method: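 CIB1-GST (1 uM final) and compound incubated 15 min at room temperature before adding FITC-alphaIIb peptide tracer (100 nM final). Competition for binding read by fluorescence polarization (ex 480, em 540) after another 15 min at room temperature.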

[11] = A High-Content qHTS Against Drug Library for the Identification of Small Molecules that Inhibit DYT1 Early Onset Primary Dystonia-Associated Cell Pathology (AID 1645839; calls by dose curve; further: series mostly up to about 46 µM)
Summary of the method: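 High-content imaging quantified EGFP-TorsinA mislocalization in HEK293-derived cells inducibly expressing DYT1 mutant torsinA, after 48 h exposure to compound given together with tetracycline induction. Cell count served as a toxicity channel alongside %pathology.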

[12] = target: Cytochrome P450 2C9 (Homo sapiens) (UniProt P11712); test: Cytochrome P450 family 2 subfamily C member 9 (CYP2C9) small molecule antagonists: luciferase biochemical (cell-free) qHTS assay (AID 1645842; active means well fitted curve in the direction sought with a large enough effect in the repeat runs; an effect the other way counts as inactive or inconclusive; further: nearly all actives have a fitted effect of over 55% in size; further: potency means the concentration at half of the fitted maximal effect)
Summary of the method: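 P450-Glo CYP2C9 system: proluciferin substrate with enzyme in mix containing 0.4% BSA, 10 min at room temperature, then NADPH regeneration solution added and incubated 1 h at 37C. Detection reagent stopped reaction; luminescence read after 20 min as RLU.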

Papain (Carica papaya) = Papain (Carica papaya) (UniProt P00784); test: Primary qHTS assay for inhibitors of the protease papain (AID 1645873);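 further: papain turnover of Z-FR-AMC read as the AMC fluorescence gain over 10 min; series mostly up to about 50 µM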
[13] = qHTS to identify inhibitors of the type 1 interferon - major histocompatibility complex class I in skeletal muscle: primary screen against the NCATS Mechanism Interrogation Plate v5.0 (MIPE) Libary (AID 1347411); further: nearly all actives have a fitted effect of over 65% in size
Summary of the method: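 IFN-beta-driven (4 ng/ml) HLA-B-HiBit expression in CRISPR-tagged C25cl48 myoblasts; compounds 11-pt, 1:3, max 46 uM, 24 hr exposure; lytic NanoLuc complementation luminescence.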

[14] = target: Calcium and integrin-binding protein 1 (Homo sapiens) (UniProt Q99828); test: Confirmatory qHTS for Identification of Calcium Integrin Binding Protein 1 (CIB1) Competitor (AID 1508617); further: nearly all actives have a fitted effect of over 65% in size
Summary of the method: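 Binding competition between test compounds and fluorescent alphaIIb peptide for 1 uM CIB1-GST is monitored by FP at 480/540 nm. Final compound range is up to 114 uM; unlabeled peptide serves as reference competitor.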

[15] = Primary qHTS for small molecule stabilizers of the endoplasmic reticulum resident proteome: Secreted ER Calcium Modulated Protein (SERCaMP) assay (AID 1508630)
Summary of the method: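 The SH-SY5Y reporter protocol was run at 3 concentrations up to 38.3 uM (primary) or 11 concentrations (follow-up): 16 h compound, 100 nM thapsigargin for 4 h, then extracellular luciferase luminescence.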

[16] = target: Cytochrome P450 2D6 (Homo sapiens) (UniProt P10635); test: Cytochrome P450 family 2 subfamily D member 6 (CYP2D6) small molecule antagonists: luciferase biochemical (cell-free) qHTS assay (AID 1645840; active means well fitted curve in the direction sought with a large enough effect in the repeat runs; an effect the other way counts as inactive or inconclusive; further: nearly all actives have a fitted effect of over 55% in size; further: potency means the concentration at half of the fitted maximal effect)
Summary of the method: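 P450-Glo CYP2D6 system: proluciferin substrate converted by enzyme to luciferin, read by luminescence proportional to activity. Enzyme-substrate mix with compound 10 min at room temperature, then NADPH regeneration 1 h before detection reagent.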

[17] = Cell Viability qHTS for small molecule stabilizers of the endoplasmic reticulum resident proteome (AID 1508629); conditions: cell viability counter-screen, 100 nM thapsigargin for final 4 h;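 further: human SH-SY5Y neuroblastoma cells carrying the GLuc-SERCaMP reporter; compound exposure about 46 h in total before the viability read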

Chain of Cytochrome P450 2D6 (Homo sapiens) (P10635 whole entry, looked up): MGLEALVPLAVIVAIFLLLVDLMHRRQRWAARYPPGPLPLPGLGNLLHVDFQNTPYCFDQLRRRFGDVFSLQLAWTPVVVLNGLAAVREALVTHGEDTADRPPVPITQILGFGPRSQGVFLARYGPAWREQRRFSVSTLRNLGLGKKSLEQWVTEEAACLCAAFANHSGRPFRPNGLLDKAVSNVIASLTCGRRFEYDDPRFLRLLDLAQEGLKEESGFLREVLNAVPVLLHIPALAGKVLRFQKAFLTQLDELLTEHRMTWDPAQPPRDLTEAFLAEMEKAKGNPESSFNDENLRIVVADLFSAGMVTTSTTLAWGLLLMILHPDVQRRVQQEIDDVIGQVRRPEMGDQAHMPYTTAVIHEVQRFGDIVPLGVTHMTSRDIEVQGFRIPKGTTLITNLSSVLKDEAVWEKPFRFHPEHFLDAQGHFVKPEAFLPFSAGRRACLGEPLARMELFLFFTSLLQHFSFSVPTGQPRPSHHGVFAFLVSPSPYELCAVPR
Chain of Papain (Carica papaya) (P00784 whole entry, looked up): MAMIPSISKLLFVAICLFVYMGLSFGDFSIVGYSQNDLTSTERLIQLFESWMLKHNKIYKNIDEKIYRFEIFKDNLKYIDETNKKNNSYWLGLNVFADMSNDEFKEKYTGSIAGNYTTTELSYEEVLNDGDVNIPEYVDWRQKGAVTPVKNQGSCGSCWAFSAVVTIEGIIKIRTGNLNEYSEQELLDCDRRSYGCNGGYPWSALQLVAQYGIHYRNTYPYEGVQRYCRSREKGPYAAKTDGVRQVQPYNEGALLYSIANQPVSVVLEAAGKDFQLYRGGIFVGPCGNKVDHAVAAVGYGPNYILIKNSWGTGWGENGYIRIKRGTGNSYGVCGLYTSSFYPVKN
Chain of Single-stranded DNA cytosine deaminase (Homo sapiens) (Q9GZX7 whole entry, looked up): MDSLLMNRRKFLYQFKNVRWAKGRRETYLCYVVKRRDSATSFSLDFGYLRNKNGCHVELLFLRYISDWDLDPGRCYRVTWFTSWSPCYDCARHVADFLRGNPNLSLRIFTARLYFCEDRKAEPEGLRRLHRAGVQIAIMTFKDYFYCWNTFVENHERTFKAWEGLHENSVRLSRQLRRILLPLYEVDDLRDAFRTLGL
Chain of Calcium and integrin-binding protein 1 (Homo sapiens) (Q99828 whole entry, looked up): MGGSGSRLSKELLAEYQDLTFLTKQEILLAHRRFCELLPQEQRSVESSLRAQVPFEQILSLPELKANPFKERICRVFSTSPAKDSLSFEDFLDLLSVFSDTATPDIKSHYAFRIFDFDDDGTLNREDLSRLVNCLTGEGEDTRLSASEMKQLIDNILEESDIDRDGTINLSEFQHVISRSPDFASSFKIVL
Chain of Cytochrome P450 2C9 (Homo sapiens) (P11712 whole entry, looked up): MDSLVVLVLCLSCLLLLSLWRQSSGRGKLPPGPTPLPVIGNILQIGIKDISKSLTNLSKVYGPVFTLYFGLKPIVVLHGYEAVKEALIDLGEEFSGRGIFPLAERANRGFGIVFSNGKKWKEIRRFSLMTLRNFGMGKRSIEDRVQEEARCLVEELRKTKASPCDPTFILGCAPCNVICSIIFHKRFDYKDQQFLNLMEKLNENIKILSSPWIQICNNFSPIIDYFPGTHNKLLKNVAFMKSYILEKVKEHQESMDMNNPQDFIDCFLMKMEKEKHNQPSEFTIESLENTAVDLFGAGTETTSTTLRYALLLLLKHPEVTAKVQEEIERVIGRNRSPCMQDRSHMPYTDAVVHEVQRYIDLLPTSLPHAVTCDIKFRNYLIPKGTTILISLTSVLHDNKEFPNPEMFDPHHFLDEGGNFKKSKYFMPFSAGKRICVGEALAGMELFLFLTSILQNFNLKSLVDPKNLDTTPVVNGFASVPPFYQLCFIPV
Chain of Protein phosphatase 1D (Homo sapiens) (O15297 whole entry, looked up): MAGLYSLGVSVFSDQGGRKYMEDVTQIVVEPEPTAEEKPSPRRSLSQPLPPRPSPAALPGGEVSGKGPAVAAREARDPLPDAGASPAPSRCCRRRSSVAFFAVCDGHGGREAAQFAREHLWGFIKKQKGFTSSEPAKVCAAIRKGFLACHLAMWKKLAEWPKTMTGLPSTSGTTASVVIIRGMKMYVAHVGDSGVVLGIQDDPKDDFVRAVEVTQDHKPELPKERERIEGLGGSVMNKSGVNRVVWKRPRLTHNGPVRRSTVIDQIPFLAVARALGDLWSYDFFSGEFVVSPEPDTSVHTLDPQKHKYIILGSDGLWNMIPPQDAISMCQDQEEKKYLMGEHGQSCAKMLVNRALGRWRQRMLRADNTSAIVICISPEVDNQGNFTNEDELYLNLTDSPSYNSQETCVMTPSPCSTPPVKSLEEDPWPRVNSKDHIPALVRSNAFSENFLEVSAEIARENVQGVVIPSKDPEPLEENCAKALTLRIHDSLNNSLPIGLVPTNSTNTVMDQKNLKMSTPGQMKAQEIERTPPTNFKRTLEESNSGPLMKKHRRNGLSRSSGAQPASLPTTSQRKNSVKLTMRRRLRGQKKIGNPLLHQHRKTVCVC

Row | SMILES | Potency [1] | Potency [2] | outcome [3] | Potency [4] | outcome [5] | outcome [6] | Potency [7] | Potency [8] | outcome [9] | Potency [10] | Potency [11] | Potency [12] | Potency (Papain (Carica papaya)) | Potency [13] | outcome [14] | Potency [15] | Potency [16] | max response [17] [%]
1 | C[N+](C)(C)CCCCCCCCCC[N+](C)(C)C | inactive | inactive | inactive | inactive | inactive | inactive | inactive | inactive | inactive | inactive | inactive | inactive | inactive |  |  |  |  | 
2 | NC(=O)c1ncn([C@@H]2O[C@H](CO)[C@@H](O)[C@H]2O)c1O | inactive | inactive | inactive | inactive | inactive | inactive |  | inactive | inactive |  | inactive | inactive | inactive | inactive | inactive | inactive | inactive | 
3 | CC(=O)Oc1cc(C(C)C)c(OCCN(C)C)cc1C | inactive | inactive | inactive | inactive | inactive | inactive | inactive | inactive |  |  | inactive | inactive | inactive |  |  |  | 8.71 µM (active) | 
4 | Cc1ccc(S(=O)(=O)NC(=O)NN2CCCCCC2)cc1 | inactive | inactive | inactive | inactive | inactive | inactive | inactive | inactive | inactive | inactive | inactive |  | inactive |  |  | inactive |  | 
5 | CCCN1C[C@H](CSC)C[C@@H]2c3cccc4[nH]cc(c34)C[C@H]21 | inactive | inactive | inactive | inactive | inactive | inactive | inactive | inactive |  | inactive | inactive | inactive | inactive |  |  | inactive | 0.055 µM (active) | 
6 | c1cc(CN2CCCCC2)cc(OCCCNc2nc3ccccc3s2)c1 | inactive | inactive | inactive | inactive | inactive | inactive | inactive | inactive | inactive | inactive |  | inactive | inactive |  |  |  | 1.74 µM (active) | -7.44
7 | CN(C)CCOC(=O)COc1ccc(Cl)cc1 | inactive | inactive | inactive | inactive | inactive | inactive |  | inactive | inactive | inactive |  | inactive | inactive |  |  | inactive |  | 
8 | CCc1c(C)[nH]c2c1C(=O)C(CN1CCOCC1)CC2 (stereo not drawn) | inactive | inactive | inactive | inactive | inactive | inactive | inactive | inactive | inactive | inactive | inactive |  | inactive |  |  | inactive |  | 
9 | O=C(O)CP(=O)(O)O | inactive | inactive | inactive | inactive | inactive | inactive | inactive | inactive | inactive | inactive | inactive | inactive | inactive |  |  |  | inactive | 
10 | CC1=NS(=O)(=O)c2cc(Cl)ccc2N1 | inactive | inactive | inactive | inactive | inactive | inactive | inactive | inactive | inactive | inactive | inactive | inactive | inactive |  |  | inactive | inactive | 
11 | COC(=O)[C@@H](N)Cc1ccc(O)c(O)c1 | inactive | inactive | inactive | inactive | inactive | inactive |  | inactive | inactive | inactive | inactive | inactive | inactive |  |  |  |  | -5.59
12 | C[N+](C)(C)CCOC(N)=O | inactive | inactive | inactive | inactive | inactive | inactive | inactive | inactive | inactive | inactive |  | inactive | inactive |  |  | inactive | inactive | 
13 | CN(C(=O)CCCOc1ccc2[nH]c(=O)ccc2c1)C1CCCCC1 | inactive | inactive | inactive | inactive | inactive | inactive | inactive | inactive | inactive | inactive |  | 13.8 µM (active) | inactive |  |  | inactive | inactive | 
14 | CN1C(=O)CC[C@H]1c1cccnc1 | inactive | inactive | inactive | inactive | inactive | inactive |  | inactive | inactive | inactive | inactive | inactive | inactive |  |  | inactive | inactive | 
15 | CN(C)CCN(Cc1cccs1)c1ccccn1 | inactive | inactive | inactive | inactive | inactive | inactive | inactive | inactive | inactive | inactive | inactive | inactive | inactive |  |  | inactive |  | 
16 | C#CCN(C)CCCOc1ccc(Cl)cc1Cl | inactive | inactive | inactive | inactive | inactive | inactive | inactive | inactive | inactive | inactive | inactive | 30.9 µM (active) | inactive |  |  | inactive | 1.55 µM (active) | 
17 | CC(=O)OC(C)C[N+](C)(C)C (stereo not drawn) | inactive | inactive | inactive | inactive | inactive | inactive | inactive | inactive | inactive | inactive |  | inactive | inactive |  |  |  |  | 
18 | CCN(Cc1ccncc1)C(=O)C(CO)c1ccccc1 (stereo not drawn) | inactive | inactive | inactive | inactive | inactive | inactive | inactive | inactive | inactive | inactive | inactive |  | inactive |  |  |  |  | 
